Screening results (PubChem)
A selection: hits, their analogues and other compounds. The true share with any hit is near 9.9%.
SW480 rereplic = inducers of DNA re-replication in SW480 colon cancer cells | 1.8% of 340,000 active | SW480 DNA re-replication, Hoechst DNA content imaging, 48 h | Potency, µM (doses to about 46.1 µM), without a hit: at the top dose re-replication activation, most hits filed as activators | AID 624297; also: potency is read from the fitted curve at half-maximal effect; % of control where 0% means no effect; nearly all actives have a fitted effect of over 55% in size
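Compounds, transferred as 23 nL by pin tool, were incubated with cells for 48 hr; DNA content per nucleus was then quantified by Hoechst staining and fluorescence plate imaging.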
IL-1B inflam inh = blocks inflammasome-driven IL-1 beta release; THP-1 LPS/ATP IL-1B secretion, AlphaLISA, 16 h; stronger effect = lower value; activity change, % at 57.5 µM; 4.7% of 360,000 active; AID 743279; in the data active = activity change below about -50%; inconclusive = mostly about -30% to -49%; also: % is scaled to controls: 0 for no effect and ±100 for the full control effect
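THP-1 cells pretreated 1 hr with compounds (up to 57.5 uM final), then stimulated with LPS (250 ng/mL final) plus ATP (1.25 mM final); secreted IL-1B measured by AlphaLISA after 16 hr, decreased signal indicating inhibition.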
KB-V1 cytotox = kills drug-selected multidrug resistant KB-V1 cells. KB-V1 MDR cells viability, CellTiter-Glo, 72 h. Potency, µM (titrated, usually from 46.1 µM), most hits filed as cytotoxic. 3.4% of 400,000 active. AID 1347076; also: potency is read from the fitted curve at half-maximal effect; % is scaled to controls: 0 for no effect and ±100 for the full control effect; nearly all actives have a fitted effect of over 60% in size
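qHTS viability screen in drug-selected KB-V1 MDR cells: 72 h compound treatment at 37 degrees C, ATP luminescence end point.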
KB-3-1 tox = kills parental KB-3-1 adenocarcinoma cells | KB-3-1 viability, CellTiter-Glo ATP luminescence, 72 h | Potency, µM (highest dose often 46.1 µM), hits mostly cytotoxic | 1.4% of 400,000 active; also: potency is read from the fitted curve at half-maximal effect; % is scaled to controls: 0 for no effect and ±100 for the full control effect; nearly all actives have a fitted effect of over 60% in size
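Here the drug-naive KB-3-1 line serves as comparator for MDR sub-line selectivity; cells received compound titrations, 72 h at 37 °C, then CellTiter-Glo readout.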
MCF10A rerep = DNA re-replication induction in MCF 10a cells; 2.9% of 350,000 active; MCF 10A DNA re-replication, Hoechst nuclear intensity, 48 h; AID 624296; Potency, µM (series often up to 46.1 µM), for the others: top-dose activity, positive = re-replication, most hits filed as activators; also: potency is read from the fitted curve at half-maximal effect; % of control where 0% means no effect; nearly all actives have a fitted effect of over 50% in size
* hit, by the source's call; i = inactive; ? = inconclusive; . = not tested or not shown; ! = not active in a repeat; [ ] = dose if it differs, or a comment. Unless noted, calls follow the shape of the dose curve; as a rule, active = well fitted curve in the direction sought with a large enough effect; inconclusive = small, poorly fitted or top-dose-only effect, or another doubt; inactive = no such curve, though single readings can be large; an effect the other way counts as inactive or inconclusive.

SMILES | SW480 rereplic | IL-1B inflam inh | KB-V1 cytotox | KB-3-1 tox | MCF10A rerep
CCCCNC(=O)C1(C)CCN1C(=O)c1cc(-c2cccs2)oc1C (stereo unspecified) | . | -104.2* | i | ? | .
CCCn1c(-c2ccc(S(=O)(=O)N3CCOCC3)cc2)csc1=Nc1ccc(OCC)cc1 | . | . | i | i | .
COc1ccc(Sc2cc(C(F)(F)F)nc(-c3ccccn3)n2)cc1 | -5.6% | 9.9 | i | i | 0.1%
C[C@@H]1CN([C@@H](C)CO)C(=O)c2cc(Br)cnc2O[C@H]1CN(C)Cc1cccc(C(=O)O)c1 | . | 7.1 | i | i | .
COc1cccc2sc3ccc(C#CC4(N)CCCCC4)cc3c(=O)c12 | 27.5% | -61.1* | i | ? | ?
O=C(Cc1ccc(N2CCNC2=O)cc1)N1CCCC(Nc2ccc(F)c(F)c2)C1 (stereo unspecified) | 5.8µM* | 62.6 | i | 7.31µM* | ?
COc1ccc(S(=O)(=O)N2CCC[C@H]2C(=O)N2CCC[C@H]2C(=O)NCc2ccncc2)cc1C | . | -57.1* | ? | ? | .
CCN(CC)S(=O)(=O)c1ccc(N/N=C(\C)c2cccnc2)nc1 | 0.1% | -50.9* | i | i | -8.0%
Cc1nc2ccccn2c1-c1csc(NCc2ccco2)n1 | -7.7% | ? | ? | i | 10.5%
CCn1c(NCc2cc(Br)ccc2NS(=O)(=O)c2ccc(C)cc2)nc2ccccc21 | 4.0% | 3.0 | 18.4µM* | ? | -3.8%
CC(C)c1ccc(/C=N/NC(=O)c2ccccc2Cl)cc1 | 13µM* | -4.4 | 4.61µM* | 14.6µM* | 5.8µM*
CCC(=O)Nc1c(C#N)c2nc3ccccc3nc2n1-c1ccc(C)cc1 | ? | 33.8 | ? | i | 23.1µM*
CCOc1ccccc1NC(=O)c1nc(SCc2ccccc2F)ncc1Cl | . | . | i | i | .
COc1cc(SC)ccc1C(=O)Nc1ccc(Br)cn1 | -1.6% | -9.8 | 18.4µM* | ? | ?
NC(=O)c1ccc(NC(=O)COC(=O)c2ccc(Br)c(S(=O)(=O)N3CCOCC3)c2)cc1 | 0.7% | -60.2* | i | i | 0.5%
COC(=O)C1=CN(c2ccc3c(c2)OCO3)C(N)=C(C#N)C1c1ccc(-c2ccccc2)cc1 (stereo unspecified) | . | 67.6 | 3.66µM* | 4.61µM* | .
CCCCCCOc1ccc(C(=O)O)cc1 | 3.2% | 4.2 | i | i | 6.1%
CCc1nc(SCC(=O)NNC(=O)c2ccc(OC)cc2)c2ccccc2n1 | -21.9% | -29.2 | i | i | 12.5%
NC(=O)c1ccc(NC(=O)COC(=O)c2c3c(nc4ccccc24)/C(=C\c2cccs2)CCC3)cc1 | 20.6µM* | -5.3 | i | i | 23.1µM*
CNc1nc(N)c([N+](=O)[O-])c(NCc2ccccc2)n1 | 2.1% | 18.7 | i | i | -2.2%
Cc1nnc(NC(=O)c2nn(CC(C)C)c(=O)c3ccccc23)s1 | -14.4% | 13.8 | ? | ? | -7.5%
O=C1c2c(O)ccc(O)c2C(=O)c2c(NCCNCCO)ccc(NCCNCCO)c21 | -9.1% | -102.0* | 20.6µM* | 0.651µM* | -3.5%
O=C(c1cc(N2C(=O)C3C4CCC(C4)C3C2=O)ccc1Cl)N1CCCCCC1 (stereo unspecified) | 4.1% | 21.9 | i | i | ?
Cc1c(C(C)NC(=O)c2cc(COc3cccc4cnccc34)on2)cnn1C (stereo unspecified) | -15.2% | -6.9 | ? | 20.6µM* | 2.6%
O=C1CCCc2oc3c(c21)CCCC3 | ? | 0.0 | i | ? | ?
O=C(CN1C(=O)/C(=C\c2cccc(Br)c2)Oc2ccccc21)NCCCN1CCOCC1 | 14.6µM* | -51.8* | ? | i | 2.91µM*
Cc1ccc(C(=O)N[C@H](C(=O)NC2CCCCC2)C(C)C)cc1 | 2.3% | 1.5 | 10.3µM* | i | -3.4%
COc1ccc(C2CC(=O)c3cc(-c4nc(-c5cccc(Cl)c5)cs4)c(=O)[nH]c3C2)cc1OC (stereo unspecified) | . | . | i | i | .
COc1ccc(N2CC(NC(=O)N3CCc4ccccc43)CC2=O)cc1OC (stereo unspecified) | -13.4% | 24.3 | i | i | 0.9%
